# Hits are enriched below; roughly 4.9% of the tested compounds scored in any of these assays.
# OTUD3 inh – blocks human OTUD3 ubiquitin-rhodamine cleavage; AID 1645858; 47,000 compounds, 0.7% hits; inhibition, % at 25 µM; purified OTUD3, Ub-rhodamine fluorescence, 2 h
# USP10 block – inhibitors of human USP10 deubiquitinase; Q14694; purified USP10, Ub-rhodamine fluorescence, 60 min; AID 1645856; 47,000 compounds, 1.1% hits; inhibition, % at 20 µM
# USP8 inh – human USP8 deubiquitinase inhibition | inhibition, % at 20 µM | P40818 | 47,000 compounds, 4.2% hits | purified USP8, Ub-rhodamine cleavage fluorescence, 30 min
# Target sequence (P40818 whole entry, looked up): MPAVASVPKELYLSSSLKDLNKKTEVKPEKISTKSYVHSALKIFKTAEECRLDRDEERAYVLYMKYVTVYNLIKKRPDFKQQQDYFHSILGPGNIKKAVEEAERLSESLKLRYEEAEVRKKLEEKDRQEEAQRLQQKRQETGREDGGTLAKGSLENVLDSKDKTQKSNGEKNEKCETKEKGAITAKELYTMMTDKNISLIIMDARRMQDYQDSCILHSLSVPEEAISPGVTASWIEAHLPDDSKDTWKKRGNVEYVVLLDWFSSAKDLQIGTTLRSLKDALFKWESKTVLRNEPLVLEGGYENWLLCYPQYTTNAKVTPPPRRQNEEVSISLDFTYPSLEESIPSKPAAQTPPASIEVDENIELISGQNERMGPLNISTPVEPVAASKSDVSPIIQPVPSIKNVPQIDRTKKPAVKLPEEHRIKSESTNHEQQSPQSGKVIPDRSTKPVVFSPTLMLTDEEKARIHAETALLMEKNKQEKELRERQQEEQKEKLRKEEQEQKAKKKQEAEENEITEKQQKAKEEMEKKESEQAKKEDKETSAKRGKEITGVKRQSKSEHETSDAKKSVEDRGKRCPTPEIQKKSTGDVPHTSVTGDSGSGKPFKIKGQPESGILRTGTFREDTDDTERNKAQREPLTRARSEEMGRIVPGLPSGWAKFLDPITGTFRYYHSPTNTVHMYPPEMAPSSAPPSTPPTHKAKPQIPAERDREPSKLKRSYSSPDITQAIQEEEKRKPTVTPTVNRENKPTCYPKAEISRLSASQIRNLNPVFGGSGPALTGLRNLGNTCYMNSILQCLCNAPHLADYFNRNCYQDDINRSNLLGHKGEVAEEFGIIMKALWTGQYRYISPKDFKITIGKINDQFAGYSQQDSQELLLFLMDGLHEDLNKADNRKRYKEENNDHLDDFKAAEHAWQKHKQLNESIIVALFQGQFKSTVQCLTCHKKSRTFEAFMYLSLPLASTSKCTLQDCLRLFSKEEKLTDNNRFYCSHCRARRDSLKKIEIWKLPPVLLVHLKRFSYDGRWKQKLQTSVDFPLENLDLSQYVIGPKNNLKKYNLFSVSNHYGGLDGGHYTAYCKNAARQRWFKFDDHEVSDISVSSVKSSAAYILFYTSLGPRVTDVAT
# USP7 inh – human USP7 deubiquitinase inhibition. 47,000 compounds, 0.3% hits. AID 1645854. inhibition, % at 20 µM. purified USP7, Ub-rhodamine cleavage fluorescence
# UCHL1 inh – human UCHL1 deubiquitinase inhibition. AID 1645859. purified UCHL1, Ub-rhodamine cleavage fluorescence. inhibition, % at 20 µM. 47,000 compounds, 0.2% hits
# Numbers stand for hits; 0 = inactive. No stated cut-off is given here; in the data, active means inhibition above about 30%; inactive means the rest.
SMILES,OTUD3 inh,USP10 block,USP8 inh,USP7 inh,UCHL1 inh
COc1ccc(/C=C/C(=O)Nc2ccc3nc(N4CCN(c5ncccn5)CC4)cc(C)c3c2)cc1,0,0,88,0,0
COc1ccc(OC)c(Nc2nc(-c3ccc(Cl)cc3)c(C)s2)c1,0,0,42,0,0
COc1ccc(CCNc2nc3c(-c4ccccc4)nnn3c3ccccc23)cc1OC,0,0,43.8,0,0
CC(C)NC(=O)c1[nH]nc2c1COc1ccccc1-2,0,0,0,0,0
COc1ccc(-n2nc(C)c3c2NC(=O)CC3C(=O)c2ccc3c(c2)OCO3)cc1 (stereo not drawn),0,0,0,0,0
Cc1cc(C(=O)NCc2cccc([C@@H]3NC(=O)N[C@H]4OCCC[C@H]43)c2)on1,0,0,0,0,0
CCN(CC)c1nc(F)c2c(c1F)S(=O)(=O)CCN2Cc1cccnc1,0,0,90,0,0
Cc1nn(-c2ccc(Cl)cc2)c2[nH]c(=O)c(CNCC3CCCO3)cc12 (stereo not drawn),0,0,85.6,0,0
COc1cccc(NC(=O)CCn2c(=O)c3cccn3c3ccccc32)c1,0,0,0,0,0
CC1CCCCN1c1nc(F)c2c(c1F)S(=O)(=O)CCN2Cc1cccnc1 (stereo not drawn),0,0,70,0,0
O=C(/C=C/C=C/C=C/C1CCCCC1)NC1=C[C@@](O)(/C=C/C=C/C=C/C(=O)NC2=C(O)CCC2=O)[C@@H]2O[C@@H]2C1=O,73,0,0,45,47
CCn1cnc2c(-c3ccccc3)cn(CC(=O)NCc3ccc4c(c3)OCO4)c2c1=O,0,0,0,0,0
O=C(Nc1ccc2nc3n(c(=O)c2c1)CCCC3)c1ccc2c(c1)OCO2,0,0,0,0,0
Cc1cccc(NC(=O)[C@@H]2CCCN2C2=NS(=O)(=O)c3ccccc32)c1C,0,0,46.4,0,0
O=C(CCc1ccccc1F)NC1CCCc2ccccc21 (stereo not drawn),0,0,0,0,0
COc1ccccc1C(=O)Nc1ccc(-c2nc3ccccc3o2)c(O)c1,0,32.2,37.3,0,0
O=S(=O)(Nc1cc(S(=O)(=O)N2CCCCC2)ccc1O)c1ccc2c(c1)OCCCO2,0,0,82.7,0,0
CC(=O)N1CC2(CCN(C(=O)C(C)(C)C)CC2)Nc2ccccc21,0,0,31.7,0,0
Cc1cccc(C(=O)NC(c2ccccc2)c2cccnc2)c1 (stereo not drawn),0,0,0,0,0
Cc1ccc(CNC(=O)[C@H](C)NC(=O)[C@@H]2Cc3c([nH]c4ccccc34)C3c4ccccc4C(=O)N32)cc1 (stereo partly drawn),0,0,0,0,0
FC(F)(F)c1cnc(/C=C/Nc2ccccc2Oc2ccccc2)c(Cl)c1,0,0,0,0,0
O=C(COc1ccc2c(c1)CCC2)Nc1ccc(S(=O)(=O)Nc2ncccn2)cc1,0,0,0,0,0
O=S(=O)(NC1CC1)c1ccc(-c2nc(-c3ccc(F)cc3)no2)o1,0,0,0,0,0
COc1ccc(CNC(=O)CCn2c(=O)c3sccc3n(Cc3ccccc3C#N)c2=O)cc1,0,0,0,0,0
Cc1ccc(CNC(=O)CCCn2c(=O)c3ccccc3n(CC(=O)Nc3cc(C)[nH]n3)c2=O)cc1,0,0,0,0,0
SMILES,OTUD3 inh,USP10 block,USP8 inh,USP7 inh,UCHL1 inh
COc1ccc(NC(=O)Nc2ccc(F)c(-c3nnc(-c4ccccc4)o3)c2)c(OC)c1,0,0,0,0,0
CCc1ccccc1NC(=O)N1CCC(c2nc3c(nnn3Cc3ccc(F)cc3)c(=O)[nH]2)CC1,0,0,0,0,0
O=C(Nc1c(C(=O)N2CCCCCC2)oc2ccccc12)C1CCCC1,0,0,31.6,0,0
CCn1ncc(-c2ccnc3cc(C(=O)N4CCN(Cc5ccc(F)cc5)CC4)nn23)c1C,0,0,59.8,0,0
CCOc1ccc(-c2nnc(-c3cnc4onc(C5CCCC5)c4c3)o2)cc1,0,32,0,0,0
O=C(Cn1c(-c2ccccc2)ncc(C(=O)NC2CC2)c1=O)Nc1ccccc1,0,0,30,0,0
CC(=O)N1CC2(CCN(C(=O)c3ccccn3)CC2)Nc2ccccc21,0,0,0,0,0
O=C(COC(=O)c1ccc(Cl)cc1)Nc1ccc2[nH]c(=O)[nH]c2c1,0,0,34,0,0
CCC(=O)Oc1cn(-c2ccc(C(C)C)cc2)c2nc(CC)n3c4ccccc4nc3c12,0,0,47,0,0
Cc1ccc(S(=O)(=O)Nc2cccc(Cl)c2)cc1NC(=O)CCC(=O)c1ccc(Cl)cc1,0,33.7,0,0,0
Cc1cccc(C(=O)NC(NC(=O)c2cccc(C)c2)c2ccccc2F)c1,0,0,57.1,0,0
CCC(Sc1cccc(NC(=O)C2CCCCC2)c1)C(=O)Nc1cc([N+](=O)[O-])ccc1C (stereo not drawn),0,0,63,0,0
CCOc1ccc(S(=O)(=O)N2CC(c3nc(C)no3)C2)cc1,0,0,0,0,0
CCOc1ccc(S(=O)(=O)NCc2ccccc2Cl)c2ccccc12,0,0,30.4,0,0
COCCCNc1nc2c(-c3ccc(Cl)cc3)nnn2c2ccccc12,0,0,0,0,0
Cc1ccc2nc(CN(C)c3ccccc3)cc(=O)n2c1,0,0,74.2,0,0
CC(C)COc1ccc(C(=O)Oc2ccc(-n3cnnn3)cc2)cc1,0,0,37,0,0
O=C(Cn1ncc2c(=O)oc3ccccc3c21)NCc1ccc2c(c1)OCO2,0,0,42.3,0,0
COc1ccc(CNCc2cc3c(C)nn(-c4ccccc4)c3[nH]c2=O)cc1,0,0,64,0,0
O=c1ccc(-c2nc(-c3cnccn3)no2)cn1Cc1noc(-c2ccccc2)n1,0,0,0,0,0
Cc1nc2ccccc2nc1SCC(=O)Nc1ccc2c(c1)OCO2,0,0,0,0,0
CN1CC(c2ncn[nH]2)c2cc(C(=O)N3CCCCC3)ccc21 (stereo not drawn),0,0,0,0,0
O=S(=O)(c1ccc2c(c1)OCCO2)N1CCC(N2CCCCC2)CC1,0,0,0,0,0
Cc1ccccc1CNC(=O)c1c(O)c2cnn(Cc3ccccc3)c2[nH]c1=O,0,0,0,0,0
NC(=O)c1nc(Nc2ccccc2)sc1N,0,0,0,0,0
FC(F)(F)c1cnc(/C=C/Nc2cccc(Oc3ncc(C(F)(F)F)cc3Cl)c2)c(Cl)c1,0,0,74.5,0,0
O=C(NC(c1ccccc1)c1ccccc1)c1ccc2nccnc2c1,0,0,0,0,0
CC(=O)NS(=O)(=O)c1ccc(NC(=O)/C=C/c2cn(-c3ccccc3)nc2-c2ccccc2)cc1,0,62.6,65.4,41.0,0
CC(=O)c1cccc(NC(=O)c2sc3nc(-c4cccc([N+](=O)[O-])c4)cn3c2C)c1,0,0,58,0,0

# Assay outcomes: PubChem BioAssay, Buhrlage Lab, Dana-Farber Cancer Institute and Novartis Institutes for BioMedical Research (Cambridge, Mass)
